Source: PMC7819943, “Rice protein-binding microarrays: a tool to detect cis-acting elements near promoter regions in rice”
Whole data set: some 68,000 sequences, median “fluorescence intensity (a.u.)” near 9,100, cut for the highest 2% near 16,000. The list comes from a sample in which the highest values are over-represented; it also holds similar and randomly drawn sequences.

What follows are sequences tested against OsWRKY34 (Oryza sativa, UniProt Q0JBA9 1-250) (assay: protein-binding microarray (RPBM); PBS, 2% BSA, 51.3 ng/ul salmon testes DNA, 50 uM zinc acetate, 200 nM TF, 25 C, 1 h; high values mean tight binding). Settings: protein: recombinant; tags: N-terminal polyhistidine and DsRed monomer fusion (pET32a); label: CyDye5-dUTP incorporated in the synthesized complementary strand; 3' TTTTT single-stranded linker to array surface; dsDNA, one strand shown.
Sequence of OsWRKY34 (Q0JBA9 entry or part of it): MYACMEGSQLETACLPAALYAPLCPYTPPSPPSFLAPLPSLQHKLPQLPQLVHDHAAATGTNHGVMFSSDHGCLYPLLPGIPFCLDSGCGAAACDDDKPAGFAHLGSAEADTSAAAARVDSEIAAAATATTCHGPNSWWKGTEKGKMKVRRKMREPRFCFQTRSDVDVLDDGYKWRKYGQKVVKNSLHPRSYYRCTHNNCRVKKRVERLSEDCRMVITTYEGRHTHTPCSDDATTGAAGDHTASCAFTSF
Outline: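 Transcription factors were each fused at the N-terminus to a polyhistidine tag plus DsRed and expressed in E. coli BL21-CodonPlus before Ni–NTA purification. Binding to a double-stranded custom Agilent array was carried out with 200 nM protein at 25 °C for 1 h in PBS, 2% BSA, salmon testes DNA and 50 µM zinc acetate. The binding signal is per-feature fluorescence intensity, in arbitrary units, on an Axon 4000B scanner.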
“CGGTGGTGGTGGTGGTGCCTTGGCTAGTTTGGCCGGCGCGCGGAGTCACCTAGTGCAG” was tested, and the binding signal was 14300 fluorescence intensity (a.u.).
With “AATGAAAAATGGGGATGGGATTGGGATTGAGAAATGAATGCGGAGTCACCTAGTGCAG” the binding signal was 9280 fluorescence intensity (a.u.).
In the case of “TACTCCCTTCTTCCTTAGATGTTTGACACCGTTGACTTTTCGGAGTCACCTAGTGCAG”, the binding signal is reported as 16900 fluorescence intensity (a.u.).
In the case of “ACTCCTCTGCATGCTTTTTTTTTCCCTTCAGTTTCAGTTGCGGAGTCACCTAGTGCAG”, the binding signal is reported as 11200 fluorescence intensity (a.u.).
In the case of “AACAGGCATGGTTTCCTTCGTCGTTTCTACTAGCAGTTGCCGGAGTCACCTAGTGCAG”, the binding signal is reported as 11900 fluorescence intensity (a.u.).
In the case of “ATTTAAAATAGTTTGACTTTGACCAAAGTCAAAACATCTTCGGAGTCACCTAGTGCAG”, the binding signal is reported as 13500 fluorescence intensity (a.u.).
“GCTGTTTGACTTTTTCTTAATTAAGCTTCTTTATGTTTGACGGAGTCACCTAGTGCAG” was tested, and the binding signal was 19700 fluorescence intensity (a.u.).
For “TGTCACAGTGTTTTGTTTGTGTTTTTGACCTTGCTTTCCTCGGAGTCACCTAGTGCAG”, the binding signal was 16800 fluorescence intensity (a.u.).
“AGTCTGGATTCTTGGAGGTCAACTTTGGTCAACGGTGGGGCGGAGTCACCTAGTGCAG” was tested, and the binding signal was 14200 fluorescence intensity (a.u.).
With “TTAAATGAGTGTTGACTTTTCGTATAACGTTTGACCATTTCGGAGTCACCTAGTGCAG” the binding signal was 14600 fluorescence intensity (a.u.).
With “GTGAAGTGTGGTTTAAAAATGGTTGCCTGGTCACTTTATCCGGAGTCACCTAGTGCAG” the binding signal was 9020 fluorescence intensity (a.u.).
For “GCGGGCGGAGGAGCTCGGGCGTGGGCGGGGAGGGCGGATCCGGAGTCACCTAGTGCAG”, the binding signal was 20800 fluorescence intensity (a.u.).
In the case of “GGCCAATAAGTTCCAGTTCTCTTCTTAAGGCCCATTAGACCGGAGTCACCTAGTGCAG”, the binding signal is reported as 61800 fluorescence intensity (a.u.).
For “ATATTTATTAGTTGGCGTGTATGTAAAACTTGTGTGTTTCCGGAGTCACCTAGTGCAG”, the binding signal was 8400 fluorescence intensity (a.u.).
With “TCCCTAAATATATGACGTTGTTGACTTTTTAAAACATTTTCGGAGTCACCTAGTGCAG” the binding signal was 11200 fluorescence intensity (a.u.).
For “CGGCGTCTCTACCTCTACGAATCAGGTCAGGCTTCGATCCCGGAGTCACCTAGTGCAG”, the binding signal was 8380 fluorescence intensity (a.u.).
In the case of “AAATACAACTTTGACTTTTTGTTTCTTTAAAAATATTTATCGGAGTCACCTAGTGCAG”, the binding signal is reported as 9920 fluorescence intensity (a.u.).
“AGAGGTGGAAGGGGATGGGGAGAAAAAAAAGGAGAGGGGACGGAGTCACCTAGTGCAG” was tested, and the binding signal was 8410 fluorescence intensity (a.u.).
In the case of “AAGGGTGGGCGTGATGGAGTTTGGATGGGCCCTGCGACGGCGGAGTCACCTAGTGCAG”, the binding signal is reported as 9160 fluorescence intensity (a.u.).
In the case of “GCTGGAGGGGCTGGGGTATGTTCTTTTTGTATATGACGTTCGGAGTCACCTAGTGCAG”, the binding signal is reported as 20300 fluorescence intensity (a.u.).
In the case of “CGCAGAATCACAGTTTTTCTTCATCTCCGGCAAGGGTAATCGGAGTCACCTAGTGCAG”, the binding signal is reported as 8960 fluorescence intensity (a.u.).
“GCATTCACTCCATCGCACCACTTCATGCCGCAAAATGTTTCGGAGTCACCTAGTGCAG” was tested, and the binding signal was 9970 fluorescence intensity (a.u.).
For “AATTCCTGGCTACGCCACTGCTGCTCTATATATCAAGCCGCGGAGTCACCTAGTGCAG”, the binding signal was 8080 fluorescence intensity (a.u.).
With “GTCGTCGTCTTCGTCTCGAGTTCTTGGTTGGTTGGATCTACGGAGTCACCTAGTGCAG” the binding signal was 19400 fluorescence intensity (a.u.).
For “TTTGCTGCTGCTGCTTCTAGGGTTAGGGTTTGGGGTGGGGCGGAGTCACCTAGTGCAG”, the binding signal was 22100 fluorescence intensity (a.u.).
In the case of “ATCGGCGCCGTCGACCGCGACCACCCTGCCGCCGAGCGCCCGGAGTCACCTAGTGCAG”, the binding signal is reported as 10300 fluorescence intensity (a.u.).
With “TTCTGGATCTTGACTCTTGACCAGTTCATCCACACGTGTGCGGAGTCACCTAGTGCAG” the binding signal was 8540 fluorescence intensity (a.u.).
In the case of “TGGTGTCTCATAATTCTCTACATGGTATCAAATACTGGTTCGGAGTCACCTAGTGCAG”, the binding signal is reported as 9610 fluorescence intensity (a.u.).
With “TTTTCAGCGTGTGCATCACATGGTCCGTATCTTTAATACTCGGAGTCACCTAGTGCAG” the binding signal was 8520 fluorescence intensity (a.u.).
In the case of “CCTCACATCTTCTTCTTCATCTCCCTGTCTCTGTCTCTGTCGGAGTCACCTAGTGCAG”, the binding signal is reported as 13500 fluorescence intensity (a.u.).
For “GGAGGAGAGCTTGGTGGTGCGCTGATCGGCGGATGCGGGGCGGAGTCACCTAGTGCAG”, the binding signal was 8490 fluorescence intensity (a.u.).
“CTGCACCTAAAGCCTTTCAGAAAACTTTTCACCCTGTCAACGGAGTCACCTAGTGCAG” was tested, and the binding signal was 8740 fluorescence intensity (a.u.).
“CATCTTCGCAGCAACTCAGTCATCAGCCCATAGCCATTTACGGAGTCACCTAGTGCAG” was tested, and the binding signal was 8950 fluorescence intensity (a.u.).
For “ATGTGTGGATTTATAAGGGTGAGTATATGTGTTTCGGGAACGGAGTCACCTAGTGCAG”, the binding signal was 8140 fluorescence intensity (a.u.).
With “CTCTCTCTGCCATATCCTGTGCTTTTCTTGTATTCCATCCCGGAGTCACCTAGTGCAG” the binding signal was 11400 fluorescence intensity (a.u.).
In the case of “CACCGCCGCAGCCCAAGCCCACCACCACCACCGCCGCCGCCGGAGTCACCTAGTGCAG”, the binding signal is reported as 9060 fluorescence intensity (a.u.).
For “GTCTTCTCTGTTCTTCTTCAGATGGCGAAAGCTCTCACCACGGAGTCACCTAGTGCAG”, the binding signal was 10400 fluorescence intensity (a.u.).
For “TCTCTTTTCTTTTCTTTCTTTTTATTTTGTTGTTCCTTTACGGAGTCACCTAGTGCAG”, the binding signal was 12600 fluorescence intensity (a.u.).
“TTTTCTTCTTTCTTTCTCTCTGTCTTGTTCAATTTTTTCTCGGAGTCACCTAGTGCAG” was tested, and the binding signal was 11800 fluorescence intensity (a.u.).
With “CTCGTACTAGGGTGTCATGCTGTTGGTTCCGGTGAATCTTCGGAGTCACCTAGTGCAG” the binding signal was 8270 fluorescence intensity (a.u.).
With “GGGGTTTTTCTTATGTTAGTATATGTGTGGGATGTGTGAACGGAGTCACCTAGTGCAG” the binding signal was 16800 fluorescence intensity (a.u.).
“ACGACGAGGTCGCTTTTTTCTTGTTGGGCTGGGCTGGGATCGGAGTCACCTAGTGCAG” was tested, and the binding signal was 21800 fluorescence intensity (a.u.).
For “TCGTTCTTGGCTGGGTTTGGTTTGGTTTGGTTTGGTCTCGCGGAGTCACCTAGTGCAG”, the binding signal was 45500 fluorescence intensity (a.u.).
“CCCTATCCATTAATTACTCGCTTCGTGGTCGGAATCCATGCGGAGTCACCTAGTGCAG” was tested, and the binding signal was 8200 fluorescence intensity (a.u.).
